Source: PubChem BioAssay (Broad Institute)
Most compounds without a hit are left out; they make up all but 6.8% or so of the library.
T cruzi growth-1 = T. cruzi proliferation inhibition; 77,000 tested, 5.9% active; T. cruzi beta-gal in NIH3T3, GalScreen luminescence, 90 h; inhibition, % at 8.34 µM;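 active = mean inhibition above about 93%, with at least 55% of replicates each passing it, limit read from the data, passing the limit was not always enough; inconclusive = only one of those two conditions holds; inactive = neither condition holds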
C diff growth = blocks growth of Clostridium difficile. Clostridium difficile clinical isolate growth, OD600, 24 h; hits give low values. 86,000 tested, 0.25% active. growth activity, negative = inhibition, % at 16 µg/mL (by protocol). AID 1259249;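 active = mean growth activity at or below -80% and every replicate also at or below -80%; inconclusive = mean at or below -80% but some replicate above -80%; inactive = mean growth activity above -80%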;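 also: 0% = DMSO wells and -100% = levofloxacin 16 µg/mL wells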
Pf Dd2 inh = inhibitors of Plasmodium falciparum Dd2 growth; 94,000 tested, 2.3% active; P. falciparum Dd2 growth, SYBR Green, 72 h; hits give low values; activity change, % at 10 µM; in the data active = activity change below about -80%; inconclusive = no clear call, values can overlap the other calls
T cruzi growth-2 = inhibitors of T. cruzi proliferation. shares compounds with T cruzi growth-1. T. cruzi beta-gal in NIH3T3, GalScreen luminescence, 90 h. inhibition, % at 8.35 µM. 5,600 tested, 72% active;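 active = mean replicate inhibition above about 95% and at least 55% of replicates individually reaching it, limit read from the data; inconclusive = only one of the two criteria is met; inactive = neither criterion is met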
T cruzi growth-3 = inhibitors of T. cruzi proliferation; shares compounds with T cruzi growth-1; T. cruzi beta-gal in NIH3T3, GalScreen luminescence, 90 h; inhibition, % at 2.09 µM; 5,600 tested, 21% active; AID 651740;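 active = mean inhibition above about 95%, with at least 55% of replicates also reaching it, limit read from the data; inconclusive = meets just one of the two conditions; inactive = meets neither condition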;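 also: plate controls were neutral control median for no effect and positive control median for full effect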
NIH3T3 tox = kills mouse NIH/3T3 fibroblasts; NIH/3T3 viability, CellTiter-Glo ATP luminescence, 90 h; AID 651742; 5,600 tested, 14% active; cytotoxicity (signal decrease), % at 8.35 µM; shares compounds with T cruzi growth-1;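 active = mean signal decrease across replicates above about 35% based on untreated-well scatter, with enough replicates individually passing, limit read from the data; inconclusive = no rule stated though some were filed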;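 also: 0% = median of neutral control wells and 100% = median of positive control wells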
NIH3T3 tox 2 = cytotoxicity in mouse NIH/3T3 fibroblasts; 5,600 tested, 56% active; AID 651744; inhibition, % at 24.9 µM; shares compounds with T cruzi growth-1; NIH/3T3 viability, CellTiter-Glo ATP luminescence, 90 h;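 active = mean loss of cell viability signal at or above a set limit, and enough replicates individually reaching it; inconclusive = meets only the mean limit or only the replicate share; inactive = meets neither condition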;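 also: 0% = median of neutral control wells and 100% = median of positive control wells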
Active calls of the source: *; ? = inconclusive; . = no result given.

SMILES	T cruzi growth-1	C diff growth	Pf Dd2 inh	T cruzi growth-2	T cruzi growth-3	NIH3T3 tox	NIH3T3 tox 2
COc1ccc(-c2ccc([C@@H]3[C@@H](CO)N4CCCCN(C(=O)Cc5ccncc5)C[C@@H]34)cc2)cc1	52	-5	-55	.	.	.	.
O=C(Cc1ccccn1)N1CCCCN2[C@@H](CO)[C@@H](c3ccc(-c4ccccc4)cc3)[C@@H]2C1	113*	1	-21	?	68	-9	15
O=C(Cc1cccnc1)N1CCCCN2[C@@H](CO)[C@H](c3ccc(/C=C/c4ccccc4)cc3)[C@@H]2C1	105*	52	8	104*	73	?	104*
O=C(Cc1ccccc1)N1CCCCN2[C@H](CO)[C@H](c3ccc(C#CC4(O)CCCC4)cc3)[C@@H]2C1	103*	-8	2	76	39	11	15
CCCC#Cc1ccc([C@H]2[C@@H](CO)N3CCCCN(C(=O)Cc4ccccn4)C[C@H]23)cc1	50	-11	-17	.	.	.	.
CCCC#Cc1ccc([C@@H]2[C@@H](CO)N3CCCCN(C(=O)Cc4ccccn4)C[C@@H]23)cc1	110*	-5	-55	?	57	22	13
COC(=O)[C@H]1[C@H](CO)[C@H]2Cn3c(ccc(-c4cccc(C(=O)N(C)C)c4)c3=O)[C@@H]1N2C(=O)NC(C)C	7	3	13	.	.	.	.
COc1ccc(C#Cc2ccc([C@@H]3[C@@H](CO)N4CCCCN(C(=O)Cc5ccncc5)C[C@H]34)cc2)cc1	111*	1	-51	107*	81	31	106*
COc1ccc(C#Cc2ccc([C@@H]3[C@@H](CO)N4CCCCN(C(=O)Cc5ccccc5)C[C@H]34)cc2)cc1	76	6	-32	.	.	.	.
O=C(Cc1ccncc1)N1CCCCN2[C@H](C1)[C@@H](c1ccc(C#CC3(O)CCCC3)cc1)[C@@H]2CO	62	-5	-73	.	.	.	.
O=C(O)[C@@H]1[C@@H](CO)[C@@H]2Cn3c(ccc(C4=CCCC4)c3=O)[C@H]1N2C(=O)Cc1ccccn1	83	0	18	.	.	.	.
COC(=O)[C@@H]1[C@@H](CO)[C@@H]2Cn3c(ccc(C4=CCCCC4)c3=O)[C@H]1N2Cc1cccnc1	19	0	-5	.	.	.	.
O=C(Cc1ccccn1)N1CCCCN2[C@H](CO)[C@H](c3ccc(-c4ccccc4)cc3)[C@@H]2C1	?	-15	8	103*	44	4	0
O=C(Cc1ccccc1)N1C[C@@H]2[C@H](c3ccccc31)[C@@H](CO)N2Cc1ccccc1	-18	11	-24	.	.	.	.
O=C(Cc1ccccn1)N1CCCCN2[C@H](C1)[C@@H](c1ccc(C#Cc3ccccc3)cc1)[C@@H]2CO	99*	-18	-56	105*	51	41*	104*
Cc1ccc(OC(=O)N(C)C[C@@H]2OCc3ccccc3-c3c(n(C)c4ccccc34)C(=O)N([C@@H](C)CO)C[C@H]2C)cc1	.	1	-83*	.	.	.	.
O=C(Cc1cccnc1)N1CCCCN2[C@H](CO)[C@H](c3ccc(/C=C/c4ccccc4)cc3)[C@@H]2C1	119*	-12	8	114*	102*	?	79*
O=C(Cc1ccccc1)N1CCCCN2[C@H](C1)[C@@H](c1ccc(C#CC3(O)CCCC3)cc1)[C@@H]2CO	15	-7	-19	.	.	.	.
Cc1ccc(OC(=O)N(C)C[C@H]2OCc3ccccc3-c3c(n(C)c4ccccc34)C(=O)N([C@@H](C)CO)C[C@@H]2C)cc1	.	6	-30	.	.	.	.
COC(=O)[C@H]1[C@H](CO)[C@H]2Cn3c(ccc(-c4ccccc4)c3=O)[C@@H]1N2CC1CCCCC1	-19	13	-4	.	.	.	.
O=C(Cc1ccccn1)N1CCCCN2[C@H](C1)[C@H](c1ccc(Br)cc1)[C@@H]2CO	2	3	22	.	.	.	.
CC1(CCO)CC(C)(CCc2ccccc2)OO1 (configuration not stated)	.	-20	.	.	.	.	.
O=C(O)[C@H]1[C@H](CO)[C@H]2Cn3c(ccc(-c4ccncc4)c3=O)[C@@H]1N2C(=O)C1CCC1	61	-1	8	.	.	.	.
COc1ccc(OC(=O)N(C)C[C@H]2OCc3ccccc3-c3c(n(C)c4ccccc34)C(=O)N([C@H](C)CO)C[C@@H]2C)cc1	.	1	?	.	.	.	.
O=C(O)[C@@H]1[C@@H](CO)[C@@H]2Cn3c(ccc(-c4ccncc4)c3=O)[C@H]1N2C(=O)C1CCCCC1	58	-5	3	.	.	.	.
Cc1ccccc1S(=O)(=O)N1[C@@H]2c3ccc(-c4cccnc4)c(=O)n3C[C@H]1[C@H](CO)[C@H]2C(=O)O	43	-2	13	.	.	.	.
CCCC#Cc1ccc([C@@H]2[C@@H](CO)N3CCCCN(C(=O)Cc4ccccn4)C[C@H]23)cc1	86	1	-16	.	.	.	.
OC[C@H]1Nc2ccc(C#Cc3cccnc3)cc2[C@H]2NCC[C@H]21	.	-4	-88*	.	.	.	.
